HT1080NT lethal: qHTS for induction of synthetic lethality in tumor cells producing 2HG: qHTS for the HT-1080-NT fibrosarcoma cell line; HT-1080-NT fibrosarcoma viability, CellTiter-Glo ATP luminescence, 48 h; Potency, µM (top dose mostly 46.1 µM), for inactives: top-dose activity, negative = less viability, actives largely listed as cytotoxic; actives 1.6% (n = 360,000);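 also: NT is the 2HG producing partner of a matched IDH1 knockdown line; potency is read from the fitted curve at half-maximal effect; 0% = DMSO-treated cells and -100% = media-only wells without cells; nearly all actives have a fitted effect of over 55% in size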
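HT-1080-NT fibrosarcoma cells (2HG-overproducing), 750 cells/well in RPMI with 5% FBS, dosed after 2 h and incubated 48 h at 37C. CellTiter-Glo luminescence normalized to DMSO and no-cell wells; concentration-response curves fitted and classed.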
HT1080 IDH1KD tx: qHTS for induction of synthetic lethality in tumor cells producing 2HG: qHTS for the HT-1080-IDH1KD cell line. Potency, µM (top dose mostly 46.1 µM), for inactives: at the top dose activity, negative = toxicity, hits mostly cytotoxic. HT-1080 IDH1 knockdown viability, ATP luminescence, 48 h. actives 2% (n = 360,000). AID 686971, 2013;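 also: potency is read from the fitted curve at half-maximal effect; 0% = DMSO wells and -100% = cell-free medium wells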
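In this qHTS, HT-1080 cells depleted of IDH1 are exposed for 48 h at 37 °C to compound titrations. Toxicity is scored from CellTiter-Glo luminescence, with DMSO as full viability and medium alone as none.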
ALOX12 inh: Primary qHTS assay for inhibitors of human arachidonate 12S-lipoxygenase (ALOX12): Round 2; Polyunsaturated fatty acid lipoxygenase ALOX12 (Homo sapiens), P18054; purified 12hLO, xylenol orange hydroperoxide absorbance; Potency, µM (highest dose often 108 µM), for the others: at the top dose activity change, negative = inhibition, actives largely listed as inhibitors; actives 1.1% (n = 580,000); also: potency is read from the fitted curve at half-maximal effect
Target sequence (P18054 whole entry, looked up): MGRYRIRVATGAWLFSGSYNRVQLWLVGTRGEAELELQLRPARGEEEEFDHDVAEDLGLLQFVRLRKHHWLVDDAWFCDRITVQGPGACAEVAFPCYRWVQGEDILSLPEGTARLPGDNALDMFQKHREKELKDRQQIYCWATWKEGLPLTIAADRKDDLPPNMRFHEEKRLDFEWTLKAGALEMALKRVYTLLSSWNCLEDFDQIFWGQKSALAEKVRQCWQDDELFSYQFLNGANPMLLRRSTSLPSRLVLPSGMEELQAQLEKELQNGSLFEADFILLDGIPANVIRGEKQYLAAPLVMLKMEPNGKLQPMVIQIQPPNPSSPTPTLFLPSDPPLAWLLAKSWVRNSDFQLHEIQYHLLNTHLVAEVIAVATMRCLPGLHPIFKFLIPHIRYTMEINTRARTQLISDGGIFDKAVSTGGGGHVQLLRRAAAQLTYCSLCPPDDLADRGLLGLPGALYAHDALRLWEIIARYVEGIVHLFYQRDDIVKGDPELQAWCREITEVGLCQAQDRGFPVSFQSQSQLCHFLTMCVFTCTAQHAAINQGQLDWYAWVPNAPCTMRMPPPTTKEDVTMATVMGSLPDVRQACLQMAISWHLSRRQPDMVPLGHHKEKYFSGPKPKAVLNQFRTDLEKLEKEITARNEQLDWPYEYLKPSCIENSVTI
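Purified human 12hLO (150 nM final) in 25 mM Hepes, 0.01% Triton X-100, pH 7.0 was preincubated 15 min at room temperature with compound. Then 40 uM arachidonic acid was added, 30 min. Hydroperoxide was read by Fe-XO absorbance ratio 573/405 nm.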
TDP1 cell CPT: qHTS for Inhibitors of human tyrosyl-DNA phosphodiesterase 1 (TDP1): qHTS in cells in presence of CPT. Potency, µM (top dose mostly 46.2 µM), inactives show top-dose activity change, negative = growth inhibition, hits mostly inhibitors. AID 686979, 2013. actives 12% (n = 420,000). chicken DT40 Tdp1-/-;hTDP1 cells + 20 nM CPT, ATP luminescence, 48 h; also: potency is read from the fitted curve at half-maximal effect; nearly all actives have a fitted effect of over 55% in size
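Chicken DT40 Tdp1-/- cells stably complemented with human TDP1 were seeded at 400 cells/well in medium containing 20 nM camptothecin, exposed to pin-transferred compounds, and grown at 37 °C for at least 48 hr. Viability was read as ATP luminescence.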
IL-1B inflam inh: qHTS for Inhibitors of Inflammasome Signaling: IL-1-beta AlphaLISA Primary Screen | THP-1 LPS/ATP IL-1B secretion, AlphaLISA, 16 h; stronger effect = lower value | activity change, % at 57.5 µM | actives 4.7% (n = 360,000); in the data active = activity change below about -50%; inconclusive = mostly about -30% to -49%
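Secreted IL-1B measured by AlphaLISA bead assay after 16 h compound exposure of THP-1 cells; compounds (final up to 57.5 uM) added 1 h before LPS (250 ng/mL) and ATP (1.25 mM) stimulation; lower signal means less secretion.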
TDP1 cell noCPT: qHTS for Inhibitors of human tyrosyl-DNA phosphodiesterase 1 (TDP1): qHTS in cells in absence of CPT; DT40 Tdp1-/- hTDP1 cells, no CPT, ATP luminescence, 48 h; Potency, µM (doses to about 46.2 µM), for the others: at the top dose activity change, negative = growth inhibition, actives largely listed as inhibitors; actives 15% (n = 420,000); also: potency is read from the fitted curve at half-maximal effect; nearly all actives have a fitted effect of over 55% in size
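Stably hTDP1-transfected Tdp1-null chicken DT40 cells were treated with library compounds minus camptothecin and grown for at least 48 hr at 37 °C, after which cellular ATP was quantified by luminescence.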
Active calls of the source: *; i = inactive; ? = inconclusive; / = no result shown; [ ] = dose if it differs, or a comment. The entries come from a sample that favours hits as a whole. Unless noted, calls follow the shape of the dose curve; as a rule, active = well fitted curve in the direction sought with a large enough effect; inconclusive = small, poorly fitted or top-dose-only effect, or another doubt; inactive = no such curve, though single readings can be large; an effect the other way counts as inactive or inconclusive. Unless noted, % is scaled to controls: 0 for no effect and ±100 for the full control effect.

SMILES | HT1080NT lethal | HT1080 IDH1KD tx | ALOX12 inh | TDP1 cell CPT | IL-1B inflam inh | TDP1 cell noCPT
O=C1CCCC2=C1C(c1ccc(O)c(O)c1)Nc1ccc3ncccc3c12 (centres undefined) | -11.0% | -10.3% | ? | -10.0% | 19.6 | -5.4%
C=CCN(CC=C)S(=O)(=O)c1ccc(C(=O)Nc2nnc(COC)o2)cc1 | -20.9% | ? | 2.5% | ? | 0.0 | 16.4µM*
Cc1cc(Cl)ccc1NNC(=O)c1c(C)noc1C | -25.1% | -27.9% | 31.6µM* | -1.0% | -3.2 | -22.3%
COCCN=c1scc(-c2cc(OC)c(OC)c(OC)c2)n1/N=C/c1c(C)[nH]c2ccccc12 | ? | ? | -25.6% | ? | ? | 18.4µM*
Nc1nc(-c2ccccc2)c(N=Nc2ccccc2Cl)s1 | ? | 18.4µM* | ? | -16.5% | -63.8* | 16.4µM*
COc1ccc(-n2cc(CN(C)C3CCOCC3)c(-c3cccc(F)c3)n2)cc1 | ? | ? | ? | ? | -12.4 | 18.4µM*
N#Cc1cccnc1N1CCN(C(C(=O)NC2CCCC2)c2ccco2)CC1 (centres undefined) | 19.9% | 12.9% | -22.6% | -6.1% | -10.1 | ?
Cn1c(CN2CCN(c3ccccc3NC(=O)Nc3ccccc3)CC2)nc2ccccc21 | / | / | -28.3% | / | / | /
CCCCOc1ccc(-c2nc(C3CC(=O)N(c4ccc(F)cc4)C3)no2)cc1 (centres undefined) | / | / | 11.4% | / | / | /
COc1ccc(Nc2ncc(C(=O)N3CCN(Cc4ccccc4)CC3)c3ccccc23)cc1 | -1.4% | -12.7% | 0.8% | 18.4µM* | -96.6* | ?
O=C(NCCCN1CCN(c2cccc(Cl)c2)CC1)Nc1ccccc1C(F)(F)F | / | / | -15.0% | 14.6µM* | / | ?
CCOc1ccccc1NC(=O)COC(=O)c1cccc(-c2ccc(OC(C)=O)cc2)c1 | -19.9% | -6.3% | -13.0% | ? | i | 25.9µM*
CNC(=O)NC(=O)C(C)N(C)Cc1cccc(C#N)c1 (centres undefined) | / | / | 50.2% | / | / | /
O=C(NCCc1c[nH]c2ccccc12)Nc1ccccc1C(F)(F)F | / | / | -17.8% | 23.1µM* | / | ?
O=C(c1ccc2ncccc2c1)N1CCCCCC1c1nnc(-c2ccccc2)o1 (centres undefined) | / | / | 22.5% | / | / | /
COc1ccc(C(O)c2nc(-c3ccc(C)c(C)c3)cs2)cc1 (centres undefined) | 0.3% | -5.7% | -13.0% | ? | 63.4 | ?
CCCCC[C@H](O)C=C[C@H]1[C@H](O)CC(=O)[C@H]1CCCCCCC(=O)O | / | / | 64.4% | ? | / | ?
CC(C)N(Cc1nc(-c2ccc(Cl)cc2)no1)Cc1nccn1C | 0.5% | -0.4% | 2.0% | ? | -13.0 | 16.4µM*
CN(C)c1ccc(CN(CC2CCCO2)C(=O)COc2ccc(Cl)cc2)cc1 (centres undefined) | / | / | -29.5% | 25.9µM* | / | 18.4µM*
CCc1ccccc1NC(=O)Cn1nc(C(F)(F)F)c2c1CCCC2 | / | / | -18.2% | -2.6% | / | ?
CCn1cc(C2=NC(c3ccccc3)CO2)c2ccccc21 (centres undefined) | -2.8% | -3.8% | 1.5% | ? | -24.2 | -17.9%
CCN(CC)c1ncnc2c1cnn2Cc1ccc(C)cc1 | -12.4% | -14.1% | 1.0% | ? | 0.5 | 11.6µM*
COCCCNCCCCOc1ccc(Br)cc1C | ? | ? | ? | ? | -56.1* | 23.1µM*
CC(=O)NC(c1cccc(F)c1)c1nc(-c2cnn(C)c2)cs1 (centres undefined) | ? | 18.8% | 2.9% | ? | 42.0 | 23.1µM*
COc1ccccc1Nc1cc(C(=O)NCc2cccs2)c2ccccc2n1 | / | / | ? | 25.9µM* | / | ?
SMILES | HT1080NT lethal | HT1080 IDH1KD tx | ALOX12 inh | TDP1 cell CPT | IL-1B inflam inh | TDP1 cell noCPT
CN(C)c1ccc(C=c2c3ccccc3n3c2c2c([n+]3C)CCCC2)cc1 | ? | 6.51µM* | ? | 0.411µM* | -110.8* | 0.326µM*
CCOc1ccc(CCNC(=O)Cn2c(-c3nonc3N)nc3ccccc32)cc1OCC | -4.3% | -11.0% | -4.6% | 10µM* | -3.2 | 12.6µM*
Cc1ccc(NC(=O)c2nc3ccccc3nc2N2CCN(C)CC2)cc1Cl | / | / | 1.8% | / | / | /
CC(C)CN1CCN(C2CCOC3(CCN(C(=O)c4ccnn4C)CC3)C2)CC1 (centres undefined) | / | / | 15.2% | / | / | /
COc1ccc(-c2cc(C(F)(F)F)nc(SCCC(=O)Nc3ccc(OC)c(OC)c3)n2)cc1 | / | / | -7.1% | 13µM* | / | 14.6µM*
Cc1c(C(=O)NCc2ccccc2)oc2c1-c1[nH]ncc1CC2 | / | / | 0.0% | ? | / | -16.4%
COc1cc(C(=O)/C=C/c2cccnc2)ccc1O | ? | ? | ? | ? | -99.2* | 18.4µM*
Cc1cc2nc(/N=C(\N)NC(=O)N3c4ccccc4Sc4ccccc43)nc(C)c2cc1C | 18.7% | 21.9% | ? | ? | -7.0 | 14.6µM*
COC(=O)c1sc(N)c(C(=O)OC)c1Cn1ncc(Cl)c(Cl)c1=O | -17.1% | ? | 0.6% | 23.1µM* | -89.3* | 14.6µM*
CCn1cc2c(n1)-c1c(oc(C(=O)Nc3ccc(Br)cc3F)c1C)CC2 | / | / | -2.2% | ? | / | 20.6µM*
COc1c(Cl)cc(C(=O)N2CCN(Cc3cc(=O)n4ccsc4n3)CC2)cc1Cl | / | / | 1.1% | / | / | /
Cc1[nH]n2c(=O)c3c(nc2c1-c1ccccc1)CCC3 | -15.0% | -21.2% | ? | -15.5% | 2.2 | -23.9%
CCCn1nc(C(=O)Nc2cc(OCC)c(N3CCOCC3)cc2OCC)c2ccccc2c1=O | 1.6%[9.24 µM] | 0.9% | -37.5% | 16.4µM* | -16.5 | 3.26µM*
CC(C)Cn1c(N)c(C(=O)COC(=O)c2ccccc2Cl)c(=O)n(C)c1=O | -15.4% | -0.5% | 119.3% | ? | 0.5 | ?
O=C(CCOc1ccccc1)N(Cc1cccnc1)c1nc2c(Cl)cccc2s1 | / | / | -17.5% | 1.3µM* | / | 2.06µM*
O=C(C=Cc1ccccc1)c1c[nH]c2ccccc2c1=O | 8.2µM* | ? | -9.7% | 6.51µM* | -98.2* | 6.51µM*

Assay outcomes deposited in PubChem BioAssay by National Center for Advancing Translational Sciences (NCATS).
